The structures appear in SMILES notation. The whole screen tested about 310,000 compounds, of which about 14,000 (4.5%) showed an effect of 50% or more. Effects have a minus sign here. For the sample, strong results were picked, then their nearest neighbours and some compounds at random.
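Also: peak tail current of the secondary pulse compared with the same well before compound.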

The assay deals with human ether-à-go-go-related gene (hERG) potassium channel (human, UniProt Q12809). Nature of the assay: primary screen, population patch clamp on CHO cells stably expressing hERG; higher = less effect of the substance.
human ether-à-go-go-related gene (hERG) potassium channel, sequence (Q12809 whole entry, looked up): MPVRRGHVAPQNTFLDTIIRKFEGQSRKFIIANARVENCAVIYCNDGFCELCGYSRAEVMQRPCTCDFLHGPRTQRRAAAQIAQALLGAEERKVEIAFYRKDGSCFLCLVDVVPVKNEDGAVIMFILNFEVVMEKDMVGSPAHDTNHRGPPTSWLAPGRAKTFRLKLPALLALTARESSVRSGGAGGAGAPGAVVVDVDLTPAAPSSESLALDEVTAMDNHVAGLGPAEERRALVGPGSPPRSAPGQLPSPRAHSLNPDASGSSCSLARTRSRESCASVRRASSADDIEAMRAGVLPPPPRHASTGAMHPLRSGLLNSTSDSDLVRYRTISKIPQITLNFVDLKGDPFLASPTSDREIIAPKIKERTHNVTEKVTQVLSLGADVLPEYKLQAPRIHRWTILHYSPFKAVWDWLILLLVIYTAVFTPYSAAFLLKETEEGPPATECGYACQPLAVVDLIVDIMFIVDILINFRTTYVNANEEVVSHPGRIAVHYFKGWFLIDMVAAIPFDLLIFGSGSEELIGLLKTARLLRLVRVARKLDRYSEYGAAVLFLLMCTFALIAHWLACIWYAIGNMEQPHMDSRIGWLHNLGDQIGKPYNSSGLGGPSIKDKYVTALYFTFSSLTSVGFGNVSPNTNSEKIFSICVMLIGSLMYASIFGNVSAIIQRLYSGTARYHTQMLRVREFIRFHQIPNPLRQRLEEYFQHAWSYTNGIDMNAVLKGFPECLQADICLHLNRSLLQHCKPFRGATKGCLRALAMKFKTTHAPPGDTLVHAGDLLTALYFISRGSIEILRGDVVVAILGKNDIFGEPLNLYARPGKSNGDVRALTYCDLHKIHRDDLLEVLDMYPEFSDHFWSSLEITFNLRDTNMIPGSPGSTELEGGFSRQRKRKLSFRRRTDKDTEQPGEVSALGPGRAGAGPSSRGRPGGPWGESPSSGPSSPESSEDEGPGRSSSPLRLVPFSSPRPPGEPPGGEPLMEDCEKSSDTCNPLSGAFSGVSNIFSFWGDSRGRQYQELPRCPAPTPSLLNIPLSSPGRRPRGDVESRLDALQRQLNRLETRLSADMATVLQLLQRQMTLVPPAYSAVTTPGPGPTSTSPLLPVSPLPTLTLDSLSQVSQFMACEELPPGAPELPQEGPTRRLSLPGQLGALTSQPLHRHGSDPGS
Regarding `CC(CCc1ccc(O)cc1)NCc1ccc(Br)cc1` (stereo not drawn), the “hERG current change (%, negative = inhibition) at 10uM” value was -76.2%. The value for `Cc1nc2ccc([N+](=O)[O-])cc2[nH]1` was 7.21%; that for `Oc1ccc(-c2nnc(Nc3ccccc3)c3ccccc23)cc1` was -58.9%; that for `CCn1c(Cc2ccccc2)nnc1SCc1ccc([N+](=O)[O-])cc1` was -57.1%. For `COc1ccccc1N1C(=O)CC(N2CCN(c3ccc(Cl)cc3)CC2)C1=O` (stereo not drawn), the “hERG current change (%, negative = inhibition) at 10uM” value is 1.61%. Turning to `O=C1CC(O)(C(F)(F)F)Oc2c1ccc1ccccc21` (stereo not drawn), the “hERG current change (%, negative = inhibition) at 10uM” value is 7.95%.

As for `Cn1cccc1-c1nc2ccc([N+](=O)[O-])cc2[nH]1`, the “hERG current change (%, negative = inhibition) at 10uM” value is reported as 4.4%.

Consider `O=C(/C=C/c1ccco1)N1CCN(S(=O)(=O)c2cccs2)CC1`, for which the “hERG current change (%, negative = inhibition) at 10uM” value came out at -7.4%. In the case of `Cn1c(=O)c2c(ncn2CC(=O)N2CCN(c3ccc([N+](=O)[O-])cc3)CC2)n(C)c1=O`, the “hERG current change (%, negative = inhibition) at 10uM” value is on record as -72%. Consider `COc1ccc(C(=O)NCCSc2ccc(C)cc2)cc1`, for which the “hERG current change (%, negative = inhibition) at 10uM” value is reported as -11%.

On to `CC(C)CC(NC(=O)CCCNC(=O)CCC(=O)OC1O[C@H]2OC3(C)CC[C@H]4[C@H](C)CCC(C1C)C24OO3)C(=O)O` (stereo partly drawn), for which the “hERG current change (%, negative = inhibition) at 10uM” value is on record as 1.34%. As for `N#Cc1cccc(NC(=O)CN2C(=O)NC(Cc3ccccc3)C2=O)c1` (stereo not drawn), the “hERG current change (%, negative = inhibition) at 10uM” value is on record as 2.91%.

For the compound `Cc1ccc(NC(=O)c2cccc3c2-c2ccccc2C3=O)cc1C`, the “hERG current change (%, negative = inhibition) at 10uM” value is recorded as -9.58%.

As to `CCOC(=O)c1cnc(-n2nc(C)cc2C)nc1NCc1ccccc1`, the “hERG current change (%, negative = inhibition) at 10uM” value amounted to -34.7%. Consider `COc1cc2c(cc1OC)CN(c1nc(CN3CCOCC3)nc3sc4c(c13)CCC(C)C4)CC2` (stereo not drawn), for which the “hERG current change (%, negative = inhibition) at 10uM” value was -67.5%.

`Cc1ccc(C)c(NC(=S)N/N=C2\CCc3ccccc32)c1`: the “hERG current change (%, negative = inhibition) at 10uM” value was 9.03%. As to `COc1ccccc1C1C(C(=O)c2sc(C)nc2C)=C(O)C(=O)N1CCN1CCOCC1` (stereo not drawn), the “hERG current change (%, negative = inhibition) at 10uM” value is on record as 4.26%. The value for `CN1CCN(CC(O)COC(c2ccccc2)c2ccccc2)CC1` (stereo not drawn) was 11.2%; that for `Cc1ccc(N2CC(C(=O)OCc3ccc([N+](=O)[O-])cc3)CC2=O)cc1` (stereo not drawn) was -58.5%; that for `Cc1nn(CC(=O)NCCN2CCCCC2C)c(=O)c2cc(-c3ccccc3)nn12` (stereo not drawn) was -48.4%. For the compound `C=CCN1C(=O)C(CC(=O)O)SC1=Nc1c(C)n(C)n(-c2ccccc2)c1=O` (stereo not drawn), the “hERG current change (%, negative = inhibition) at 10uM” value is on record as 1.73%. Take `Cc1ccn2c(=O)nc(SCC(=O)N3CCC(Cc4ccccc4)CC3)nc2c1`: the “hERG current change (%, negative = inhibition) at 10uM” value is -55.6%. On to `O=C(Cn1c(SCC(=O)N2CCCc3ccccc32)nc2ccccc21)N1CCCC1`, for which the “hERG current change (%, negative = inhibition) at 10uM” value is -13.2%. The value for `Cn1c(COc2ccc([N+](=O)[O-])cc2)nnc1SCC(N)=O` was 1.54%; that for `O=C(NCCCCCCCCCNC(=O)C(F)(F)F)C(F)(F)F` was -4.99%. The value for `O=C(NCC1CCCO1)c1nc2c(nnn2Cc2ccccc2Cl)c(=O)[nH]1` (stereo not drawn) was -0.506%. Turning to `CCC(C)N1C(=O)N(C)C2NC(=O)NC21` (stereo not drawn), the “hERG current change (%, negative = inhibition) at 10uM” value was -2.9%.

Regarding `Cc1ccccc1Nc1nnc(C)c(=O)[nH]1`, the “hERG current change (%, negative = inhibition) at 10uM” value is given as -11.3%. For the compound `O=C(CSc1nc2ccc(N3CCOCC3)cc2c(=O)n1CCc1ccccc1)NCC1CCCO1` (stereo not drawn), the “hERG current change (%, negative = inhibition) at 10uM” value was -47%. In the case of `CCOc1ccc2ncc(S(=O)(=O)c3ccccc3)c(N3CCN(c4ccc(OC)cc4)CC3)c2c1`, the “hERG current change (%, negative = inhibition) at 10uM” value is -10.9%. `Cn1cc(C(=O)N2CCCCC2)c2ccccc21`: the “hERG current change (%, negative = inhibition) at 10uM” value is recorded as 4.66%. Regarding `O=C(Cc1n[nH]c(=O)c2ccccc12)NC(c1ccccc1)c1ccccc1`, the “hERG current change (%, negative = inhibition) at 10uM” value is listed as 6.6%.

Consider `Cc1cccn2c(=O)nc(SCC(=O)N3CCC(Cc4ccccc4)CC3)nc12`, for which the “hERG current change (%, negative = inhibition) at 10uM” value is reported as -78.9%.
